Test system: PPARgamma LBD (GAL4 fusion)
Test: luciferase reporter transactivation, fold of solvent control; higher = stronger receptor activation
Conditions: HEK293T, exposure time: 24 h
Procedure: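 HEK293T cells were transiently transfected with a GAL4-DBD fused to the ligand-binding domain of a human nuclear receptor (PPARα, PPARγ, PPARδ, FXR, LXRα, PXR, RARα or CAR), the GAL4-(UAS)5-TK firefly luciferase reporter and a Renilla luciferase normalisation plasmid. Cells were exposed to compound for 24 h in 0.5% DMSO. Firefly/Renilla luciferase was expressed as fold of the solvent control (=1). Values are the mean of 2-3 biological replicates; receptor agonists were used as positive controls.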

Row | SMILES | luciferase reporter transactivation (concentration: 1 µM) | luciferase reporter transactivation (concentration: 2.5 µM) | luciferase reporter transactivation (concentration: 5 µM) | luciferase reporter transactivation (concentration: 10 µM) | luciferase reporter transactivation (concentration: 100 µM) | luciferase reporter transactivation (concentration: 25 µM) | luciferase reporter transactivation (concentration: 50 µM) | luciferase reporter transactivation (concentration: 250 µM) | luciferase reporter transactivation (concentration: 500 µM)
1 | NS(=O)(=O)C(F)(F)C(F)(F)C(F)(F)C(F)(F)C(F)(F)C(F)(F)C(F)(F)C(F)(F)F [perfluorooctane sulfonamide] | 0.722 | 1.1 | 1.08 | 1.01 | 1.18 |  |  |  | 
2 | O=C(O)C(F)(F)C(F)(F)F [perfluoropropanoic acid] | 1.14 |  | 1.11 | 1.23 | 1.32 | 1.18 | 1.29 | 1.27 | 1.33

From the supplement of paper PMC11402862
